Assay outcomes from PubChem.
ATXN viability = viability counter-screen for ATXN expression inhibitors; Potency, µM (doses to about 56.7 µM), hits mostly cytotoxic; AID 651635; S2 cells (HEK-293 line with an ATXN2-luciferase reporter) viability, CellTiter-Fluor protease fluorescence, 24 h; 400,000 compounds, 0.49% hits; also: nearly all actives have a fitted effect of over 40% in size
ATXN2 expr inh = inhibitors of ATXN2 expression; HEK-293 ATXN2-luciferase reporter, luminescence, 24 h; Potency, µM (titrated, usually from 57 µM), inactives show at the top dose activity change, negative = inhibition, most hits filed as inhibitors; 360,000 compounds, 0.72% hits; AID 1745845; also: % is scaled to controls: 0 for no effect and ±100 for the full control effect; nearly all actives have a fitted effect of over 55% in size
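qHTS (up to 57 uM final) was run with 24 h compound exposure of reporter cells at 37 °C. Each well was multiplexed: SteadyGlo luminescence measured ATXN2-luciferase expression after a fluorogenic Gly-Phe-AFC viability readout (25 uM final).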
HepG2 viability = counter-screen for TGF-b inhibitors: cytotoxicity in HepG2 cells; AID 588856; 410,000 compounds, 0.76% hits; Potency, µM (series often up to 46.1 µM), inactives show top-dose activity change, negative = cytotoxicity, most hits filed as cytotoxic; HepG2 CAGA-GFP viability, ATP luminescence, 18 h
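HepG2 CAGA-GFP cells (1000/well, DMEM with 1% FBS) received compound, then TGF-beta at 500 pg/mL final, and were incubated 18 hours at 37 degrees C. Viability was read by CellTiter-Glo luminescence. Media-only wells were set as complete cell-killing and DMSO as no toxicity.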
HT1080-NT tox = kills 2HG-producing HT-1080-NT fibrosarcoma cells | HT-1080-NT fibrosarcoma viability, CellTiter-Glo ATP luminescence, 48 h | Potency, µM (titrated, usually from 46.1 µM), for the others: top-dose activity, negative = less viability, most hits filed as cytotoxic | 360,000 compounds, 1.6% hits | AID 686970;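 also: NT is the 2HG producing partner of a matched IDH1 knockdown line; 0% = DMSO-treated cells and -100% = media-only wells without cells; nearly all actives have a fitted effect of over 55% in size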
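A 48-hour cytotoxicity screen used HT-1080-NT cells plated 2 hours before compound delivery. ATP-based CellTiter-Glo luminescence measured viability, normalized to DMSO and no-cell controls.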
HT1080 IDH1KD tx = kills HT-1080 cells with IDH1 knockdown. 360,000 compounds, 2% hits. HT-1080 IDH1 knockdown viability, ATP luminescence, 48 h. Potency, µM (titrated, usually from 46.1 µM), without a hit: at the top dose activity, negative = toxicity, usual class: cytotoxic. AID 686971;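 also: 0% = DMSO wells and -100% = cell-free medium wells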
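Using the IDH1-knockdown HT-1080 line run in the same batch and compound series as the NT line, viability after 48 h at 37 °C was determined by CellTiter-Glo luminescence and expressed as % activity.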
TGFb inhibitor = inhibitors of TGF-b signaling | HepG2 CAGA-GFP TGF-b/SMAD3 reporter, GFP fluorescence, 18 h; TGF-beta stimulated, 500 pg/mL final | Potency, µM (highest dose often 46.1 µM), for the others: at the highest dose activity, negative = inhibition, actives largely listed as inhibitors | 410,000 compounds, 1.2% hits | AID 588855; also: % is scaled to controls: 0 for no effect and ±100 for the full control effect; nearly all actives have a fitted effect of over 65% in size
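TGF-beta reporter screen: HEPG2 CAGA-GFP, 1% FBS, 500 pg/mL TGF-beta final, 18 h; per-cell GFP summed per well; curves fitted and categorized by class.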
* marks the source's active call; other numbers are inactive results; i = inactive; u = inconclusive; x = not tested or not shown. In the library only some 3.9% were active in any assay of this set; here they are far more common. Calls follow the shape of the dose curve; as a rule, active = well fitted curve in the direction sought with a large enough effect; inconclusive = small, poorly fitted or top-dose-only effect, or another doubt; inactive = no such curve, though single readings can be large; an effect the other way counts as inactive or inconclusive. Potency is read from the fitted curve at half-maximal effect.

SMILES	ATXN viability	ATXN2 expr inh	HepG2 viability	HT1080-NT tox	HT1080 IDH1KD tx	TGFb inhibitor
O=C(O)c1cccc(-c2noc(-c3ccccc3F)n2)c1	i	u	x	x	x	x
COc1ccc2c(c1)-c1nc(-n3ncc(C(=O)N(C)C(C)c4ccon4)c3C3CC3)ncc1CC2 (configuration not stated)	i	x	x	x	x	x
CC1(C)CCC[C@@]2(C)[C@@H]1CC[C@@]1(C)OC(=O)C[C@H]21	x	-16.1%	x	x	x	x
O=C1OCC2=C1C(c1ccc(F)cc1)c1cc3c(cc1N2)OCO3 (configuration not stated)	u	u	4.8%	0.184µM*	0.116µM*	u
COc1cc(OC)c(NC2=CC(=O)C(=O)c3ccccc32)cc1Cl	17.8µM*	x	-0.1%	20.6µM*	8.2µM*	u
COc1ccc(OC)c(CNC(=O)CCCn2nc(C)c3c(C)n(-c4ccc(C)cc4)nc3c2=O)c1	x	x	-23.4%	x	x	u
O=C(c1ccc(CSc2nc3ccncc3[nH]2)cc1)N1CCCCCC1	i	u	-38.5%	u	u	-15.6%
COc1cc(C(O)c2nc(-c3cccc(C(F)(F)F)c3)cs2)ccc1F (configuration not stated)	i	-27.2%	11.2µM*	u	u	12.6µM*
Cn1c2ccccc2c2c(C(=O)O)cn(C3CCCC3)c(=O)c21	i	-19.6%	-20.5%	-10.8%	3.8%	u
CCc1ccc2nc(N(CCCN(C)C)C(=O)c3ccc(S(=O)(=O)N4CCCC4)cc3)sc2c1	u	-25.5%	-25.1%	-29.2%	-28.3%	-28.3%
Cc1cc(C)c2cccc(N)c2n1	i	1.1%	-1.5%	-0.6%	-11.0%	-0.4%
COc1ccc(C(CC(=O)Nc2ccc(C)cn2)N2Cc3ccccc3C2=O)cc1OC (configuration not stated)	i	-2.9%	-2.0%	x	x	3.8%
COc1cc(/C=C/C(=O)N2CCC=CC2=O)cc(OC)c1OC	10µM*	10µM*	-89.9%	5.8µM*	4.11µM*	u
CCCCCCCCNCCS(=O)(=O)NCc1ccccc1	x	u	15.8µM*	-2.7%	-19.8%	u
CC(C)[C@H]1c2ccc(F)cc2CC[C@@]1(CCN(C)CCCc1nc2ccccc2[nH]1)OC(=O)C1CC1	x	x	-108.7%	x	x	11.2µM*
COc1ccc(NC(=O)CN(C)C(=O)c2cccc(NS(=O)(=O)c3ccc(Br)cc3)c2)cc1	u	-1.6%	0.0%	1.2%	-0.1%	-16.4%
CCN(CC)CCCN=C1N[C@@H](c2cccc(F)c2)C(C(=O)OC)=C(C)N1Cc1ccccc1	25.1µM*	22.4µM*	-108.8%	u	u	u
Cc1cc(C)n(-c2nc(NCCN(C)C)c3c4c(sc3n2)COC(C)(C)C4)n1	i	u	-90.1%	18.4µM*	u	u
O=Cc1ccccc1C=O	i	8.8%	x	x	x	x
O=C(NC(c1ccc(F)cc1)c1ccc2ccccc2n1)C1CCN(CCOc2ccc(F)cc2)CC1 (configuration not stated)	15.8µM*	28.2µM*	15.8µM*	u	9.2µM*	11.2µM*
COc1cccc(Oc2cn[nH]c2-c2ccc(OCC(=O)NN)cc2O)c1	i	x	-66.6%	-14.3%	-0.6%	u
CC(=O)Nc1ccc(S(=O)(=O)N2CCC(n3c(C(F)(F)F)nc4cccnc43)CC2)cc1	i	-4.0%	-0.8%	x	x	18.8%
CCn1c(-c2ccccc2F)nc2cc(NC(C)=O)cc(C(=O)N3CCC[C@H]3C(=O)OC)c21	i	x	x	x	x	x
COc1cc2c(c(OC)c1OC)-c1ccc(SC)c(=O)cc1C(NC(=O)C(F)(F)F)CC2 (configuration not stated)	i	15.7%	2.8%	0.0092µM*	0.0065µM*	0.0%
CCc1sc(C(=O)NCc2cc(C)n(C)n2)cc1Br	i	-1.5%	-37.6%	u	15.8µM*	-4.8%
SMILES	ATXN viability	ATXN2 expr inh	HepG2 viability	HT1080-NT tox	HT1080 IDH1KD tx	TGFb inhibitor
CCc1cccc(C)c1Nc1c(-c2cccc(O)c2)nc2cnccn12	i	-13.5%	-60.1%	x	x	11.2µM*
CCCC[C@@H]1CNCCN1CCc1cc(C(F)(F)F)cc(C(F)(F)F)c1	35.5µM*	u	-115.0%	0.0%	-9.3%	u
Cc1nc2ccccc2n1-c1nc(-c2ccco2)cc(C(F)(F)F)n1	i	u	-53.2%	5.62µM*	5.62µM*	u
CCc1ccc(NC(=O)c2cnn(-c3c(C)cccc3C)c2C2CCNCC2)cc1	i	-12.3%	-26.2%	x	x	5.1%
COc1cccc(CNC(=O)CSC2=Nc3ccccc3N=C(c3ccc(F)cc3)C2)c1	u	-23.3%	-23.9%	x	x	0.0%
O=C(Nc1nnc(S(=O)(=O)N2CCN(c3ccc(F)cc3)CC2)s1)c1ccc(Cl)cc1	i	10.9%	-11.3%	x	x	-1.2%
O=C(NC(=Nc1nc2ccccc2o1)NC(=O)c1ccccc1)c1ccccc1	i	36.4%	-10.7%	19.2%	-2.4%	0.1%
C[C@](Cc1c[nH]c2ccccc12)(NC(=O)OC1C2CC3CC(C2)CC1C3)C(=O)NC[C@H](NC(=O)CCC(=O)O)c1ccccc1 (some centres not stated)	x	-1.8%	x	x	x	x
Cc1ccc(C)n1N1C(=O)/C(=C\c2ccc(Cl)cc2)SC1=S	i	-4.6%	-30.7%	-1.2%	-22.9%	-19.3%
COc1cc(/C=C/[N+](=O)[O-])ccc1OCc1cccc(C(=O)O)c1	u	28.2µM*	-39.6%	u	u	u
Cc1ccc(Cl)cc1-c1ccc(C=Nc2ccc(N3CCOCC3)cc2)o1	i	u	-39.9%	-2.1%	-4.5%	11.2µM*
COc1cc(=O)n2c(c1C(=O)N(C)Cc1nonc1C)CCN(Cc1cc(C)ccc1C)CC2	i	x	x	x	x	x
COc1ccccc1N1CCN(C(=O)c2ccc(C(C)(C)C)cc2)CC1	i	-1.3%	-76.0%	u	u	-21.8%
CCc1cc2c(=O)n(Cc3ccco3)c(SCc3c(C)noc3C)nc2s1	u	22.2%	-41.2%	u	14.6µM*	u
